Measured values taken from the supplement of paper PMC10646978.
± gives the standard deviation.

tested on: RAW-Dual (murine macrophage reporter line); experiment: NF-kB reporter (SEAP) activity fold change vs agonist alone; higher = enhanced NF-kB activity; details: modulator concentration 10 µM; agonist: CpG ODN 1826 0.5 ug/mL
In short: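 RAW-Dual murine macrophage reporter cells were plated at 50 000 per well in 384-well plates, pin-transferred compound to 10 μM final, and pre-incubated for 1 hour at 37 °C before a PRR agonist was added and the cells incubated overnight. NF-κB activity was read from supernatant SEAP with QUANTI-Blue at 620 nm absorbance, and IRF activity from Lucia luciferase with QUANTI-Luc by luminescence. Each signal was expressed as fold change by dividing by the mean agonist-only control on the same plate. Two replicate plates were averaged, with errors obtained by propagation.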

SMILES	NF-kB reporter
O=C(CCn1c(=O)oc2ccccc21)Nc1ccccc1	1.03 ± 0.17
O=C(Nc1ccncc1)c1ccc(OCC2CCOCC2)nc1	1.15 ± 0.063
CNCC[C@@H](Oc1ccccc1C)c1ccccc1.Cl	0.744 ± 0.079
Brc1ccc2ncnc(Nc3ccccc3)c2c1	1.03 ± 0.12
O=C(NC12CC3CC(CC(C3)C1)C2)N1CCOCC1	0.95 ± 0.16
Cc1cc(NC2CCCC2)nc2ccccc12	0.798 ± 0.21
O=C(CCC(=O)OCC(=O)c1cccs1)Nc1ccc(Oc2ccccc2)cc1	0.756 ± 0.064
COC(=O)C1C(=O)C(=CNCc2ccccc2)C(=O)CC1(C)C (stereo not given)	1.12 ± 0.1
Cc1cnc(NC(=O)C2=C(O)c3ccccc3S(=O)(=O)N2C)s1	1.24 ± 0.18
NNC(=O)CN1C(=O)C2CC=C(Cl)CC2C1=O (stereo not given)	0.984 ± 0.062
O=C(COc1ccc2ccccc2c1)Nc1cnoc1	1.12 ± 0.35
Br.Fc1ccc(-c2csc(Nc3ccc4c(c3)OCO4)n2)cc1	0.871 ± 0.076
Cc1occc1C(=O)Nc1ccc([N+](=O)[O-])cc1Cl	0.88 ± 0.079
Cn1cnc2cc(NCc3ccc(Br)cc3)ccc21	0.882 ± 0.14
C[C@H](NC(=O)C(=O)Nc1ccccc1C(C)(C)C)C(=O)N[C@@H](CC(=O)O)C(=O)COc1c(F)c(F)cc(F)c1F	1.32 ± 0.33
O=C(NCCc1csc(-c2ccc(F)cc2)n1)c1ccc(Br)cc1	0.825 ± 0.064
CCN(CC)Cc1cc(Nc2ccnc3cc(Cl)ccc23)ccc1O.Cl.Cl.O.O	0.606 ± 0.026
CC1(C)CCC2(C(=O)O)CCC3(C)C(=CCC4C5(C)CCC(O)C(C)(C)C5CCC43C)C2C1 (stereo not given)	1.18 ± 0.28
NNC(=O)c1ccncc1	1.51 ± 0.21
O=C(Nc1ccccn1)NC1CCS(=O)(=O)C1 (stereo not given)	0.659 ± 0.37
